Among the data in PubChem BioAssay (NCI) are growth values, retold here.

Compounds without any hit were thinned out: in the full panel of roughly 83,000, 20% have a hit.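 Activity criterion: percent growth below 10, measured after cells in 96-well plates were exposed to a single compound concentration for 48 hours.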 Unmarked numbers belong to inactive results. Active and inactive are the calls of the source.

What all share (assay): NCI-60 one-dose screen, 48 h (100 = growth as untreated, 0 = no growth, -100 = all killed)
One test relates to HT29 colon. Conditions: 10 µM unless noted.
The next test has as its system SNB-75 CNS. The note with it: 10 µM unless noted.
A further test relates to U251 CNS. Conditions: 10 µM unless noted.
In a further test the test system is PC-3 prostate. Conditions: 10 µM unless noted.
In a further test the test system is SK-MEL-5 melanoma. The note with it: 10 µM unless noted.
The subject of the next test is UACC-62 melanoma. The note with it: 10 µM unless noted.
The next test concerns LOX IMVI melanoma. The note with it: 10 µM unless noted.
The test system of the next test is SK-MEL-28 melanoma. Conditions: 10 µM.
Another test deals with SK-MEL-2 melanoma. Conditions: 10 µM unless noted.
The next test deals with SN12C renal. Conditions: 10 µM unless noted.
A further test has as its system UO-31 renal. The note with it: 10 µM unless noted.
In another test the test system is TK-10 renal. The note with it: 10 µM unless noted.
The next test has as its system ACHN renal. The note with it: 10 µM unless noted.
In another test the test system is CAKI-1 renal. Conditions: 10 µM unless noted.
The next test relates to A498 renal. The note with it: 10 µM unless noted.
A further test has as its system CCRF-CEM leukemia. Conditions: 10 µM unless noted.
Another test concerns MOLT-4 leukemia. Conditions: 10 µM unless noted.
The subject of the next test is SR leukemia. Conditions: 10 µM unless noted.
The next test concerns EKVX NSCLC. Conditions: 10 µM unless noted.

For `Cc1ccc(OCCCCCCNCCO)c(C)c1`, the growth in the test with HT29 colon was 22.4%; with SNB-75 CNS, 31.1%; in the test on U251 CNS, 3.86% (active); with PC-3 prostate it was 16%; in the test on SK-MEL-5 melanoma it was -58.3% (active); with UACC-62 melanoma it was -42% (active). The growth with LOX IMVI melanoma was -1.77% (active); with SK-MEL-28 melanoma, 15.5%; in the test with SK-MEL-2 melanoma, 2.48% (active); in the test with SN12C renal, 7.94% (active); in the test on UO-31 renal, -21% (active); in the test on TK-10 renal, 28.9%. For the same compound, the growth was 15.3% in the test with ACHN renal; -8.91% (active) in the test with CAKI-1 renal; 35.3% in the test on A498 renal; 7.2% (active) in the test with CCRF-CEM leukemia; 10.6% in the test with MOLT-4 leukemia; 11.2% in the test on SR leukemia.
For `CN(C)c1ccc(/C=C/c2ccnc3c(O)cccc23)cc1`, the growth is 98.6% in the test with HT29 colon; 28.5% in the test with SNB-75 CNS; 12% in the test with U251 CNS; 32% in the test with PC-3 prostate; 8.23% (active) in the test with SK-MEL-5 melanoma; -27.6% (active) with UACC-62 melanoma. The growth in the test on LOX IMVI melanoma is 13.1%; in the test on SK-MEL-28 melanoma, 29.1%; in the test with SK-MEL-2 melanoma, 11.8%; with SN12C renal, 21.3%; with TK-10 renal, 41.6%; with ACHN renal it was 12.7%. Further, the growth was -3.49% (active) in the test with CAKI-1 renal; 45.1% in the test with A498 renal; 6.75% (active) with CCRF-CEM leukemia; -13.2% (active) with MOLT-4 leukemia; -11.1% (active) with SR leukemia.
In the case of `CC1CCCCN1CCCNC(=O)c1ccc2c(c1)sc1nc(-c3ccc(F)cc3)cn12` (stereo unspecified), the growth with HT29 colon is 92.8%; in the test with SNB-75 CNS, 83.5%; in the test on U251 CNS it was 99.1%; with PC-3 prostate, 83.8%; in the test with SK-MEL-5 melanoma, 99.3%; in the test with UACC-62 melanoma it was 100%. Also, the growth with LOX IMVI melanoma was 93.1%; with SK-MEL-28 melanoma, 104%; in the test with SK-MEL-2 melanoma, 103%; in the test on SN12C renal, 99.6%; with UO-31 renal it was 77%; in the test on ACHN renal, 101%. For the same compound, the growth in the test with CAKI-1 renal is 97.4%; with A498 renal, 83.7%; in the test on CCRF-CEM leukemia, 82.8%; with MOLT-4 leukemia it was 85.7%; in the test on SR leukemia, 78.1%.
In the case of `COc1nccc2cc3c(=O)n4c(cc5ccccc54)c(=O)n3c12`, the growth is 112% with HT29 colon; 89.2% in the test on SNB-75 CNS; 101% with U251 CNS; 87.8% in the test on PC-3 prostate; 96.6% in the test with SK-MEL-5 melanoma; 101% with UACC-62 melanoma. For the same compound, the growth with LOX IMVI melanoma was 97.1%; in the test on SK-MEL-28 melanoma it was 109%; with SK-MEL-2 melanoma it was 94.3%; in the test with SN12C renal, 95.7%; in the test with UO-31 renal, 53.4%; with TK-10 renal, 131%. The growth in the test on ACHN renal was 96%; with CAKI-1 renal, 92.5%; with A498 renal, 108%; in the test on CCRF-CEM leukemia it was 96.5%; in the test with MOLT-4 leukemia, 86.3%; in the test with SR leukemia, 87.1%.
As for `Nc1ncnc(N)c1NC(=O)c1ccc(OCc2ccccc2)cc1`, the growth in the test with HT29 colon is 96.3%; with SNB-75 CNS, 110%; with U251 CNS it was 102%; with PC-3 prostate, 106%; with SK-MEL-5 melanoma it was 102%; in the test with UACC-62 melanoma, 99%. The growth with LOX IMVI melanoma was 110%; in the test on SK-MEL-28 melanoma it was 117%; in the test with SK-MEL-2 melanoma, 93.1%; in the test with SN12C renal, 98.9%; in the test with UO-31 renal, 88.1%; in the test on TK-10 renal, 99.3%. In addition, the growth is 99.9% in the test on ACHN renal; 99.3% in the test on CAKI-1 renal; 98% in the test with A498 renal; 98.5% in the test with CCRF-CEM leukemia; 96.8% in the test with MOLT-4 leukemia; 94% with SR leukemia.
Regarding `Cc1cc2c(c(C)c1Cl)C(=O)/C(=C/c1ccco1)O2`, the growth was 98.3% in the test on HT29 colon; 76.7% in the test on SNB-75 CNS; 96.2% with U251 CNS; 98.5% in the test with PC-3 prostate; 69.9% in the test with SK-MEL-5 melanoma; 88.7% in the test on UACC-62 melanoma. The growth in the test on LOX IMVI melanoma is 93%; in the test with SK-MEL-28 melanoma it was 107%; in the test on SK-MEL-2 melanoma it was 102%; with EKVX NSCLC it was 83.4%; in the test on SN12C renal, 96%; with TK-10 renal, 93.9%. Also, the growth is 92.2% with ACHN renal; 93.7% in the test on CAKI-1 renal; 104% with A498 renal; 95.6% with CCRF-CEM leukemia; 97.3% in the test on MOLT-4 leukemia; 69.7% in the test with SR leukemia.
Take `O=C(Cn1cc(COc2ncnc3c2cnn3-c2ccccc2)nn1)Nc1cccc2ccccc12`: the growth in the test on HT29 colon is 102%; in the test with SNB-75 CNS, 74.9%; with U251 CNS it was 96.7%; in the test on PC-3 prostate it was 95.8%; with SK-MEL-5 melanoma it was 92.5%; in the test on UACC-62 melanoma, 83.9%. The growth is 97.5% with LOX IMVI melanoma; 100% in the test on SK-MEL-28 melanoma; 113% with SK-MEL-2 melanoma; 85.5% in the test on EKVX NSCLC; 96.8% with SN12C renal; 99.8% in the test on UO-31 renal. The growth in the test on TK-10 renal is 108%; in the test with ACHN renal, 91%; in the test on CAKI-1 renal, 90.6%; in the test with A498 renal it was 88.8%; in the test with CCRF-CEM leukemia it was 96.6%; in the test on MOLT-4 leukemia, 94.8%. Further, in the test on SR leukemia, the growth is 101%.
Regarding `CCOC(=O)c1cc2c(n1Cc1ccccc1)-c1oncc1CCC2`, the growth in the test with HT29 colon is 37.7%; with SNB-75 CNS, 75.6%; in the test on U251 CNS it was 85.8%; in the test with PC-3 prostate it was 80.6%; in the test on SK-MEL-5 melanoma, 66.6%; in the test on UACC-62 melanoma it was 51.8%. Further, the growth in the test with LOX IMVI melanoma is 79.4%; with SK-MEL-28 melanoma, 67%; in the test with SK-MEL-2 melanoma it was 83.5%; in the test with SN12C renal, 82.2%; in the test with UO-31 renal, 62.5%; with TK-10 renal, 114%. Further, the growth was 83.8% with ACHN renal; 74% with CAKI-1 renal; 74.7% with A498 renal; 66.4% in the test with CCRF-CEM leukemia; 72% with MOLT-4 leukemia; 14.1% in the test with SR leukemia.
For `COc1ccc(C2C3=C(COC3=O)N(CCO)c3cc4c(cc32)OCCO4)cc1` (stereo unspecified), the growth in the test with HT29 colon is 50.7%; in the test on SNB-75 CNS, 60.4%; in the test on U251 CNS, 87%; with PC-3 prostate, 72.9%; with SK-MEL-5 melanoma it was 60.8%; with UACC-62 melanoma, 72.4%. Further, the growth is 77.4% with LOX IMVI melanoma; 95% with SK-MEL-2 melanoma; 121% with EKVX NSCLC; 95.4% in the test on SN12C renal; 101% in the test on UO-31 renal; 91.6% in the test with TK-10 renal. Also, the growth in the test on ACHN renal was 96.5%; in the test with CAKI-1 renal, 80.8%; with A498 renal, 93.7%; in the test on CCRF-CEM leukemia it was 89.3%; in the test with MOLT-4 leukemia, 81.9%; in the test on SR leukemia, 31.6%.
